Results reported in the supplement of paper PMC6555819.

How the values were obtained:
Experiment in all cases: PBM binding z-score (relative to random genomic background probes); higher = stronger binding; sequences stand for … in GC…GCGATTGACAGCGTAGAATGAAGG
[1] = system: FXR:RXRa (NR concentration 270 nM, RXRa partner concentration 90 nM)
How it was run: (§1)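 Binding z-scores take random background probes as their reference. They come from custom Agilent 4×180K protein-binding microarrays incubated 1 h with ligand-free nuclear receptor dimers, with antibodies against each partner (one per run) detecting binding. Scanned fluorescence was regression-normalized.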

[2] = system: LXRa:RXRa (NR concentration 270 nM, RXRa partner concentration 90 nM)
How it was run: as §1

[3] = system: LXRa homodimer (NR concentration 270 nM)
How it was run: as §1

[4] = system: LXRb:RXRa (NR concentration 270 nM, RXRa partner concentration 90 nM)
How it was run: as §1

[5] = system: LXRb homodimer (NR concentration 270 nM)
How it was run: as §1

[6] = system: PPARa:RXRa (NR concentration 270 nM, RXRa partner concentration 90 nM)
How it was run: as §1

[7] = system: PPARg:RXRa (NR concentration 180 nM, RXRa partner concentration 90 nM)
How it was run: as §1

[8] = system: PPARg:RXRa 270nM:90nM, anti-RXR (NR concentration 270 nM, RXRa partner concentration 90 nM)
How it was run: as §1

[9] = system: PPARg:RXRa 30nM:10nM, anti-RXR (NR concentration 30 nM, RXRa partner concentration 10 nM)
How it was run: as §1

[10] = system: PPARg:RXRa 90nM:30nM, anti-RXR (NR concentration 90 nM, RXRa partner concentration 30 nM)
How it was run: as §1

[11] = system: PPARg:RXRa DBDmut IVT, anti-RXR (DBD mutation: RXRa K156A/R161A, NR concentration 270 nM, RXRa partner concentration 90 nM)
How it was run: as §1

[12] = system: PPARg:RXRa IVT, anti-PPARg (NR concentration 270 nM, RXRa partner concentration 90 nM)
How it was run: as §1

[13] = system: PPARg DBDmut:RXRa IVT, anti-PPARg (DBD mutation: PPARg1 K132A/R137A, NR concentration 270 nM, RXRa partner concentration 90 nM)
How it was run: as §1

[14] = system: PPARg DBDmut IVT, anti-PPARg (DBD mutation: PPARg1 K132A/R137A, NR concentration 270 nM)
How it was run: as §1

[15] = system: PPARg homodimer (NR concentration 180 nM)
How it was run: as §1

[16] = system: PXR:RXRa (NR concentration 270 nM, RXRa partner concentration 90 nM)
How it was run: as §1

[17] = system: PXR homodimer (NR concentration 270 nM)
How it was run: as §1

[18] = system: RARa:RXR (NR concentration 270 nM, RXRa partner concentration 90 nM)
How it was run: as §1

[19] = system: RARa homodimer (NR concentration 270 nM)
How it was run: as §1

[20] = system: RARb:RXRa (NR concentration 270 nM, RXRa partner concentration 90 nM)
How it was run: as §1

Row | Sequence | PBM binding z-score [1] | PBM binding z-score [2] | PBM binding z-score [3] | PBM binding z-score [4] | PBM binding z-score [5] | PBM binding z-score [6] | PBM binding z-score [7] | PBM binding z-score [8] | PBM binding z-score [9] | PBM binding z-score [10] | PBM binding z-score [11] | PBM binding z-score [12] | PBM binding z-score [13] | PBM binding z-score [14] | PBM binding z-score [15] | PBM binding z-score [16] | PBM binding z-score [17] | PBM binding z-score [18] | PBM binding z-score [19] | PBM binding z-score [20]
1 | TCTTATAGGTAAAAGGTGAAAGTCGGTGTGGTAA | 2.14 | 2.25 | 0.401 | 2.19 | 0.39 | 5.39 | 8.99 | 8.57 | 8.65 | 9.86 | 5.43 | 5.26 | 1.47 | 1.32 | 3.07 | 1.92 | 0.675 | 3.31 | 1.6 | 2.21
2 | GTAACGAGGGCATTCGAGTTGATAGCATGGCGAT | 1.83 | 1.91 | -0.134 | 0.286 | -0.321 | 1.72 | 1.12 | 0.912 | 0.115 | 0.712 | 3.16 | 2.66 | 0.308 | -0.0825 | -0.229 | 3.76 | 2.23 | 0.683 | -0.277 | 1.89
3 | ACTATTAGTTCAGACGAGGGCAACCGATAGGTTG | 1.07 | 1.31 | 0.305 | 0.453 | 0.271 | 0.817 | 0.621 | 0.191 | -0.0108 | 0.00845 | 0.264 | 0.891 | 0.625 | 0.802 | 0.783 | 3.92 | 2.04 | 0.878 | 0.72 | 2.1
4 | CCTGGGAGGACAGAAGGTCAGAGCTGTCCGCTTT | 1.53 | 1.86 | 0.303 | 1.01 | -0.655 | 2 | -0.0173 | 1.11 | -0.659 | 0.29 | -0.504 | 0.212 | -1.2 | -1.6 | 1.81 | 1.65 | -0.162 | 2.16 | 0.121 | 3.35
5 | CGTCCAAGGTCAATGCTAGGTCAGTGTAAGCATT | 6.38 | 5.59 | 2.58 | 4.11 | 0.681 | 5 | 3.55 | 4.67 | 1.23 | 2.97 | 3.19 | 3.97 | 0.641 | -0.396 | 6.64 | 4.83 | 2.1 | 5.95 | 1.32 | 5.13
6 | CGAACTAGGTCAGAACTGGACAGTGAAGGATGAT | 0.671 | 0.375 | -0.326 | 0.262 | -0.439 | 3.26 | 5.1 | 4.49 | 1.77 | 3.68 | 6.94 | 7.08 | 2.69 | 3.66 | 1.37 | 0.313 | -0.282 | 0.591 | -0.224 | 2.71
7 | AGTCAAAGTTCATCTAGGTACCGTAAGATATGCT | 6.55 | 6.25 | 5.57 | 3.95 | 1.62 | 4.76 | 6.25 | 6.29 | 3.36 | 5.38 | 0.148 | 2.85 | 2.26 | 1.1 | 3.06 | 5.28 | 5.43 | 3.85 | 1.42 | 4.81
8 | TCGAGTAGGTTACGAATGGGGCATTCAGCTTTCT | 0.143 | 0.677 | -0.52 | 0.42 | -0.693 | 0.834 | 0.32 | 0.972 | 0.971 | 0.914 | 3.5 | 2.62 | -0.724 | -1.15 | -0.342 | -0.00987 | -0.855 | 0.446 | -0.789 | 0.855
9 | CCTAGCAGGCCAATCTGGGTCGCTCAAGGCTTGA | 0.866 | 0.838 | -0.942 | 0.983 | -1.1 | 2.39 | 0.206 | 0.917 | -0.999 | 0.104 | 1.28 | 2.66 | -1.25 | -1.04 | -0.519 | 0.776 | -0.579 | 1.45 | -0.891 | 0.807
